From ChEMBL document CHEMBL1961873, “Compounds: GSK PKIS; Assays: Nanosyn kinase panel” (2012) come the findings set out here.

The structures appear in SMILES notation.
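Note: values are mean percent inhibition of FLT1.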

The assay deals with Vascular endothelial growth factor receptor 1 (Homo sapiens) (UniProt P17948). As to conditions: at 0.1 µM.
Vascular endothelial growth factor receptor 1 (Homo sapiens), sequence (P17948 whole entry): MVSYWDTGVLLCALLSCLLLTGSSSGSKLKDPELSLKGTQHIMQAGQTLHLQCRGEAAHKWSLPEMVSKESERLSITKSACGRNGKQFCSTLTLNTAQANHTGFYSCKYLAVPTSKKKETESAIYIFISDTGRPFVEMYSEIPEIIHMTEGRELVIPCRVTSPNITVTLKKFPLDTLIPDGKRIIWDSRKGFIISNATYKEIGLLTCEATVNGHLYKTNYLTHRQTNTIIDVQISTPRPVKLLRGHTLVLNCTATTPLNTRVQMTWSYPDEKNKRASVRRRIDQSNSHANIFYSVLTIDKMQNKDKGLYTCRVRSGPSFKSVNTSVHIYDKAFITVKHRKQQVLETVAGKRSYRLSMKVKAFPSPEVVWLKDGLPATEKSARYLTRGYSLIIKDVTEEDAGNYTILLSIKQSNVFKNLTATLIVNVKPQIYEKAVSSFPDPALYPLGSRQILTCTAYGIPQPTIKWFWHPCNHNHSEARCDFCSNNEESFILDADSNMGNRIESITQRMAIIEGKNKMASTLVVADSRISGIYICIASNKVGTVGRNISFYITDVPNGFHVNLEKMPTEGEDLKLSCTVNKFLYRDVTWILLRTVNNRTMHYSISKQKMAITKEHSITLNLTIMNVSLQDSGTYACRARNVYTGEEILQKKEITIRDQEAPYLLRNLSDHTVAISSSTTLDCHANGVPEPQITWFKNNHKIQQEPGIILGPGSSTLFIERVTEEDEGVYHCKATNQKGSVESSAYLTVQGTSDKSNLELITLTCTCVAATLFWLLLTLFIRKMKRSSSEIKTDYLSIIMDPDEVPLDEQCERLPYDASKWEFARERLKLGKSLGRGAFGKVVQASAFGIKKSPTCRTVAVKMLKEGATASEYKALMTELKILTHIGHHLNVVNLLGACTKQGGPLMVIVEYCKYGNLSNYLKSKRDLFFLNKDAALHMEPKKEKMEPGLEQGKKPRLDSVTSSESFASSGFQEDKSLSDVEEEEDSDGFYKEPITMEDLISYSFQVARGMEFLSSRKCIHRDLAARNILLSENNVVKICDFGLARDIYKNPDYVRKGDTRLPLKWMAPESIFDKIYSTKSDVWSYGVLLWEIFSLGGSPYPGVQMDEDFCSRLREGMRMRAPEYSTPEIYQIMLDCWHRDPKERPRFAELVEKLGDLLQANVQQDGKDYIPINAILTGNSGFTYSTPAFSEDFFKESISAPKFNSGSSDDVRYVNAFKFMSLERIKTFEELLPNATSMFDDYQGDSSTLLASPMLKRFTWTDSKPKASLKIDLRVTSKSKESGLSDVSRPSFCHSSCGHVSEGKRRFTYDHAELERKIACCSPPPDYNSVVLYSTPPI
As a reminder, the inhibition is the relative decrease from the control value, in per cent. Turning to `CS(=O)(=O)CCN(CC#N)Cc1ccc(-c2ccc3ncnc(Nc4ccc(OCc5cccc(F)c5)c(Cl)c4)c3c2)o1`, the inhibition worked out at 3.08%. Next, `CC(=O)Nc1cccc(C#Cc2cncnc2Nc2ccc(OCc3cccc(F)c3)c(Cl)c2)n1`: -1.03%. Next, `COc1ccccc1Nc1ncc(-c2ccccc2)o1`: 4.3%; `NS(=O)(=O)c1cccc(-c2ccc3c(NC(=O)C4CC4)n[nH]c3c2)c1`: -1.03%. In the case of `Cc1nnc(-c2ccc(C)c(-c3ccc(C(=O)Nc4cccc(C#N)c4)cc3)c2)o1` it was -0.39%; in that of `COc1ccc(-c2nn3ncccc3c2-c2ccnc(Nc3ccc(Cl)c(C(F)(F)F)c3)n2)cc1`, -1.35%. With `O=C1NC(=O)C(c2ccc(Cl)cc2)=C1Nc1ccc(Cl)c(C(=O)O)c1`, the inhibition came out at 0.79%. As to `COC(=O)Nc1nc2cc(Oc3cccc(NC(=O)Nc4cc(C(F)(F)F)ccc4F)c3)ccc2[nH]1`, the inhibition came out at 2.97%. Next, `O=C1NC(=O)C(c2cccc(Cl)c2)=C1Nc1ccc(O)c(Cl)c1`: 0.72%. As to `CCCN1CCC=C(c2ccc(Nc3nc(Nc4ccccc4C(N)=O)c4cc[nH]c4n3)c(C)c2)C1`, the inhibition was -0.55%.

Take `Nc1nc(-c2ccc3c(c2)C(=Cc2cc(Br)c(O)c(Br)c2)C(=O)N3)cs1`: the inhibition was -0.63%. In the case of `O=C1NC(=O)C(c2ccccc2Cl)=C1Nc1cccc(O)c1` it was 0.36%; in that of `CCc1cccc(NC(=O)Nc2ccc(Oc3ccc4nc(NC(=O)OC)[nH]c4c3)cc2)c1`, 36.4%; in that of `CC1=C(C(=O)Nc2ccc3[nH]ncc3c2)C(c2ccc3ccccc3c2)CC(=O)N1` (stereo not given), 2.44%. In the case of `CS(=O)(=O)Nc1ccc(N/C=C2\C(=O)Nc3ccccc32)cc1` it was 4.31%.
